Assay outcomes from PubChem.
Sm TGR inh: qHTS Assay for the Inhibitors of Schistosoma Mansoni Peroxiredoxins; AID 485364, 2010; Potency, µM (series often up to 114 µM), inactives show at the highest dose activity change, negative = inhibition, usual class: inhibitors; Schistosoma mansoni thioredoxin glutathione reductase (TGR), Q962Y6; purified TGR, DTNB reduction, TNB absorbance 405 nm; hit rate 3% among 360,000; note: % is set by controls: 0 for no effect and ±100 for the full control effect; nearly all actives have a fitted effect of over 60% in size
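TGR 20 nM + NADPH 100 uM (dispensed conc.), cpd preinc 15 min RT; start with NADPH (500 uM addition) then DTNB (15 mM addition). Kinetic TNB absorbance, 405 nm filter. Four-parameter Hill fit across titration.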
TbPYK inhibitor: qHTS of Trypanosoma Brucei Inhibitors; TbPYK enzyme, Kinase-Glo Plus ATP luminescence, 45 min; Potency, µM (series often up to 76.8 µM), for the others: at the highest dose activity, negative = inhibition, most hits filed as inhibitors; AID 624173, 2012; pyruvate kinase (Trypanosoma brucei), Q57TT1; hit rate 0.12% among 410,000; note: % is set by controls: 0 for no effect and ±100 for the full control effect; nearly all actives have a fitted effect of over 50% in size
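Assay buffer: 50 mM TEA pH 7.2, 100 mM KCl, 10 mM MgCl2, 0.05% BSA, 0.01% Tween-20. Pyruvate kinase from T. brucei plus substrate met compound, then ADP (130 uM final). Luminescence was read post 45 min RT.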
SARS PLpro yeast: qHTS of Yeast-based Assay for SARS-CoV PLP | S. cerevisiae expressing SARS-CoV PLpro, growth rescue | Potency, µM (titrated, usually from 32.9 µM), inactives show at the top dose activity, positive = growth rescue, hits mostly activators | hit rate 0.19% among 330,000 | AID 485353, 2010; calls by dose curve; note: 0% is about no effect; nearly all actives have a fitted effect of over 55% in size
AmpC no deterg: qHTS Inhibitors of AmpC Beta-Lactamase (assay without detergent). P00811. Potency, µM (titrated, usually from 57.1 µM), without a hit: top-dose activity change, negative = inhibition, hits mostly inhibitors. AID 485341, 2010. AmpC nitrocefin hydrolysis, absorbance 480 nm, 0.0001% Triton. hit rate 0.52% among 330,000;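 note: plate controls were no compound for no effect and no enzyme for full effect; nearly all actives have a fitted effect of over 20% in size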
Target sequence (P00811 whole entry, looked up): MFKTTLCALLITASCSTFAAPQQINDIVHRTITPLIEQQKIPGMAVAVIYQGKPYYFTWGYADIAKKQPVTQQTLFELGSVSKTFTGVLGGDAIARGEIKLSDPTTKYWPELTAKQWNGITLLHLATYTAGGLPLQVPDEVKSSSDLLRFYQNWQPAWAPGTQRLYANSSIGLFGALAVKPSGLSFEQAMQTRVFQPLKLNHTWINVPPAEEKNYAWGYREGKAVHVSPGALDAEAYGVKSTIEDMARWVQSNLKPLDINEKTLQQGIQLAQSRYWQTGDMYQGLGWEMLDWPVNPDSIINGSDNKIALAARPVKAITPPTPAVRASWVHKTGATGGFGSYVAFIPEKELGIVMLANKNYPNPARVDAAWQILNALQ
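20 mM phosphate pH 7.0 + 0.01% (detergent screen) or 0.0001% Triton X-100; 5.3 nM AmpC reagent; cpd preinc 15 min RT; nitrocefin (800 uM stock) to start; A480 q20 s × 4 min; Activity was normalised to no-enzyme and no-compound control wells.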
AmpC detergent: qHTS Inhibitors of AmpC Beta-Lactamase (assay with detergent); AmpC hydrolysis of nitrocefin, absorbance 480 nm, 0.01% Triton; Potency, µM (top dose mostly 114 µM), for the others: top-dose activity change, negative = inhibition, actives largely listed as inhibitors; hit rate 0.041% among 370,000; AID 485294, 2010;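 note: 0% = no-compound wells and -100% = no-enzyme wells; nearly all actives have a fitted effect of over 25% in size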
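AmpC (5.3 nM in the dispensed reagent) in 20 mM phosphate pH 7.0 with 0.01% (detergent screen) or 0.0001% Triton X-100 was preincubated with compounds for 15 min at room temperature. Nitrocefin was then added from an 800 uM solution, and hydrolysis was followed at 480 nm.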
RE007 growth inh: qHTS Assay for Inhibitors of the HIV-1 protein Vpr. hit rate 0.21% among 360,000. Potency, µM (series often up to 92.2 µM), for inactives: at the highest dose activity change, negative = less growth, hits mostly inhibitors. S. pombe RE007 Vpr strain, BacTiter-Glo ATP luminescence, 24 h; active = well fitted falling curve with a large enough effect; inconclusive = small, poorly fitted or top-dose-only effect; inactive = no such curve, though single readings can be large or run the other way; note: % is set by controls: 0 for no effect and ±100 for the full control effect; nearly all actives have a fitted effect of over 50% in size
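Fission yeast RE007 carrying one integrated HIV-1 vpr copy, seeded at OD 0.01 in PMG+AL medium with 23 nL pinned compound. Grown 24 h at 30 degrees; viability read by BacTiter-Glo luminescence after 5 min.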
An asterisk follows results filed as active; [ ] = dose if it differs, or a comment. Rows were chosen to be rich in hits. Some 3.3% of all compounds tested hit in one or more screens of this group. Unless noted, calls come from the whole dose curve; as a rule, active = well fitted curve in the direction sought with a large enough effect; inconclusive = small, poorly fitted or top-dose-only effect, or another doubt; inactive = no such curve, though single readings can be large; an effect the other way counts as inactive or inconclusive. Potency is the fitted concentration of half-maximal effect.

How did CCOc1ccccc1NC(=O)Cn1c(=O)n(CCC(C)C)c(=O)c2cccnc21 do in these assays?
Sm TGR inh: -2.7%; TbPYK inhibitor: 6.2%; AmpC detergent: 15.0%

Results for c1ccn2cc(-c3ccc4c(c3)OCO4)cc2c1 ?
Sm TGR inh: 44.7µM*; TbPYK inhibitor: -8.1%; SARS PLpro yeast: 0.6%; AmpC no deterg: -15.2%; AmpC detergent: 5.9%; RE007 growth inh: -11.0%

What do the screens show for `Cc1ccc(S(=O)(=O)NCC(=O)NCC(=O)NC(C)c2ccccc2Br)cc1C` (stereo not drawn)?
Sm TGR inh: 1.4%; TbPYK inhibitor: 4.9%; SARS PLpro yeast: -4.2%; AmpC no deterg: 92.6%; AmpC detergent: -1.0%; RE007 growth inh: -4.3%

Results for CCCc1cc(-c2n[nH]c(=S)n2CC)cs1 ?
Sm TGR inh: -6.3%; TbPYK inhibitor: 8.91µM*; SARS PLpro yeast: 0.5%; AmpC no deterg: -31.7%; AmpC detergent: 1.7%; RE007 growth inh: 7.3%

Results for CC1(C)CC(=O)C2=C(C1)N(c1cccc(O)c1)C1=C(C2)C(=O)CC(C)(C)C1 ?
Sm TGR inh: 31.6µM*; TbPYK inhibitor: -5.9%; SARS PLpro yeast: 2.4%; AmpC no deterg: -44.0%; AmpC detergent: 0.2%; RE007 growth inh: 5.3%

How did COc1ccc(NC(=S)Nc2ccc3nc(C)c(C)nc3c2)cc1 do in these assays?
Sm TGR inh: 22.4µM*; TbPYK inhibitor: -13.4%; SARS PLpro yeast: -1.6%; AmpC no deterg: -15.0%; AmpC detergent: -3.8%; RE007 growth inh: -2.0%

How did O=C1CC(c2ccc(O)c(O)c2)Oc2cc(O)cc(O)c21 (stereo not drawn) do in these assays?
Sm TGR inh: 39.8µM*; TbPYK inhibitor: -22.4%; SARS PLpro yeast: 0.5%; AmpC no deterg: -36.5%; AmpC detergent: 1.3%; RE007 growth inh: 3.9%

How did O=C(c1ccc(CS(=O)(=O)c2ccccc2)o1)N1CCN(c2ncccn2)CC1 do in these assays?
Sm TGR inh: 28.2µM*; TbPYK inhibitor: -4.2%; SARS PLpro yeast: -1.8%; AmpC no deterg: -2.5%; AmpC detergent: -7.4%; RE007 growth inh: 2.5%

How did COC(=O)C1=C(C)NC(=S)NC1c1ccc(-c2cccc(Cl)c2)o1 (stereo not drawn) do in these assays?
Sm TGR inh: 8.91µM*; TbPYK inhibitor: 1.7%; SARS PLpro yeast: -13.9%; AmpC no deterg: inconclusive; AmpC detergent: -0.2%; RE007 growth inh: -3.4%

How did CC1(c2ccc([N+](=O)[O-])cc2)Nc2ccccc2S1 (stereo not drawn) do in these assays?
Sm TGR inh: 0.0%; TbPYK inhibitor: -16.9%; SARS PLpro yeast: -8.6%; AmpC no deterg: -38.0%; AmpC detergent: 1.9%; RE007 growth inh: 39.8µM*

Results for Cc1ccc2c(c1)C(=O)OC(C(=O)Nc1ncc(Cc3ccc(C(C)C)cc3)s1)C2 (stereo not drawn) ?
Sm TGR inh: 8.1%; TbPYK inhibitor: 0.8%; AmpC detergent: 20.3%

What do the screens show for `CCOC(Cn1c(SCc2cc(C(C)=O)ccc2OC)nc2ccccc2c1=O)OCC`?
Sm TGR inh: -9.9%; TbPYK inhibitor: 2.0%; SARS PLpro yeast: 6.6%; AmpC no deterg: -9.8%; AmpC detergent: -0.5%; RE007 growth inh: 6.0%

How did COc1ccc(CNC(=O)COC(=O)c2ccco2)cc1 do in these assays?
TbPYK inhibitor: 6.8%; SARS PLpro yeast: 0.4%; AmpC no deterg: -10.1%; AmpC detergent: -8.0%; RE007 growth inh: 3.4%

How did Nc1c(N(CCC2=CCCCC2)C(=O)COc2ccc(F)cc2)c(=O)[nH]c(=O)n1Cc1ccccc1 do in these assays?
Sm TGR inh: -25.2%; TbPYK inhibitor: -11.5%; SARS PLpro yeast: 17.6%; AmpC no deterg: -40.0%; AmpC detergent: 5.2%; RE007 growth inh: 0.8%

What do the screens show for `COc1ccc(C2CC(c3ccccc3C)n3nc(N)nc3N2)cc1` (stereo not drawn)?
Sm TGR inh: 2.5%; TbPYK inhibitor: 0.7%; SARS PLpro yeast: 4.4%; AmpC no deterg: inconclusive; AmpC detergent: -13.8%; RE007 growth inh: -1.8%

Results for O=C(NCc1ccccn1)Nc1ccccc1Cl ?
Sm TGR inh: -16.4%; TbPYK inhibitor: 4.8%; SARS PLpro yeast: -3.7%; AmpC no deterg: 0.8%; AmpC detergent: 0.9%; RE007 growth inh: 13.6%

Results for CCOc1cc(CNc2ccc(N3CCCC3)cc2)cc(Cl)c1OC ?
Sm TGR inh: 25.1µM*; TbPYK inhibitor: inconclusive; SARS PLpro yeast: -0.3%; AmpC no deterg: -26.4%; AmpC detergent: -7.2%; RE007 growth inh: inconclusive

What do the screens show for `O=C1CSC(c2ccc3c(c2)OCO3)N1c1ccc(Oc2ccccc2)cc1` (stereo not drawn)?
Sm TGR inh: 31.6µM*; SARS PLpro yeast: -0.6%; AmpC no deterg: -29.4%; AmpC detergent: -13.7%; RE007 growth inh: 19.8%[3.69 µM]

Results for CCCOc1ccc(/C(O)=C2/C(=O)C(=O)N(CCCN3CCOCC3)C2c2ccncc2)cc1 (stereo not drawn) ?
Sm TGR inh: 11.2µM*; SARS PLpro yeast: -1.7%; AmpC no deterg: -20.7%; AmpC detergent: -1.8%

What do the screens show for `CN(C)c1ccc(CNc2ccc3c(c2)ncn3C)cc1`?
Sm TGR inh: 35.5µM*; TbPYK inhibitor: -29.5%; SARS PLpro yeast: 1.3%; AmpC no deterg: 4.7%; AmpC detergent: inconclusive; RE007 growth inh: 7.1%

Results for COC(=O)c1ccccc1NC(=S)NC(=O)c1ccccc1C ?
Sm TGR inh: inconclusive; TbPYK inhibitor: -9.2%; SARS PLpro yeast: -27.8%; AmpC no deterg: -59.2%; AmpC detergent: 39.8µM*; RE007 growth inh: -3.1%

How did CC(C)c1ccc(S(=O)(=O)N2CCN(CC(=O)c3ccc(O)c(O)c3)CC2)cc1 do in these assays?
Sm TGR inh: 25.1µM*; SARS PLpro yeast: -4.4%; AmpC no deterg: -32.4%; AmpC detergent: inconclusive

Results for COc1ccc(OC)c(NC(=S)NN2CCOCC2)c1 ?
Sm TGR inh: -3.5%; TbPYK inhibitor: 2.6%; SARS PLpro yeast: 6.6%; AmpC no deterg: -18.8%; AmpC detergent: 0.8%; RE007 growth inh: -0.4%

Results for CN(C)S(=O)(=O)c1ccc2c(c1)c(=O)c(C(=O)N1CCN(c3cccc(Cl)c3)CC1)cn2C ?
Sm TGR inh: -1.5%; TbPYK inhibitor: -4.8%; AmpC detergent: -0.4%

Results for COc1cccc(-c2ccc(SCC(=O)NCCc3ccccc3)nn2)c1 ?
Sm TGR inh: -4.7%; TbPYK inhibitor: 6.1%; SARS PLpro yeast: 0.3%; AmpC no deterg: -26.3%; AmpC detergent: -7.2%; RE007 growth inh: 3.1%

Results for COc1ccc(OC)c(NC(=O)CSC2=Nc3ccccc3C3=NC(CCC(=O)NCc4ccccc4)C(=O)N23)c1 (stereo not drawn) ?
Sm TGR inh: 0.9%; TbPYK inhibitor: -0.9%; AmpC detergent: -8.8%

How did O=C(CSc1nnc(-c2ccccn2)n1Cc1ccco1)c1ccccc1 do in these assays?
Sm TGR inh: inconclusive; TbPYK inhibitor: -7.4%; SARS PLpro yeast: -1.7%; AmpC no deterg: 14.0%; AmpC detergent: inconclusive; RE007 growth inh: -15.6%
